We go through one sequence from PMC7862700, “An all-to-all approach to the identification of sequence-specific readers for epigenetic DNA modifications on cytosine”.

Common to all, as to assay: DAPPL (digital affinity profiling via proximity ligation, sequencing); 10 mM Tris-HCl pH 7.5, 50 mM NaCl, 1 mM DTT, 4% glycerol, room temperature, 30 min; GST-TFs on glutathione beads, 16-mer random dsDNA library, 0.1% formaldehyde crosslink after washing; high values mean tight binding
The target in experiment [1] is T1, FEV (Homo sapiens, UniProt Q99581 1-238).
T1 sequence: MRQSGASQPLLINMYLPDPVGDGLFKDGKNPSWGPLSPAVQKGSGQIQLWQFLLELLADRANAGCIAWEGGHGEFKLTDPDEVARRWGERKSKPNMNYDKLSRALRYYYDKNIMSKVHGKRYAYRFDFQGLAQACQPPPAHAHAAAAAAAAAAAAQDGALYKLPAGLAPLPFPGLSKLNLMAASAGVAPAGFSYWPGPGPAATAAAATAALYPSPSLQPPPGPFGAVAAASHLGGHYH
The following applies: protein: recombinant; tags: N-terminal GST; dsDNA, one strand shown. A digest of the protocol:
(§1)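 In yeast, human transcription factors were expressed with a GST fusion, then pulled down on glutathione beads and given DNA barcodes. Pooled with a tag-only sample, they were exposed to 200 nmole of a 16-mer random double-stranded DNA library (Tris/NaCl/DTT/glycerol buffer, room temperature, 30 min), washed, crosslinked with 0.1% formaldehyde, proximity-ligated using BsaI/T4 ligase for 1 h at 37 °C, PCR-amplified and read on an Illumina NextSeq500. Each hexamer's frequency of reads for a factor, divided by the matching frequency for the tag-only sample, gives the binding signal.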

Experiment [2] concerns the target ETV5 (Homo sapiens, UniProt P41161 1-510). The conditions noted are these: protein: recombinant; tags: N-terminal GST; dsDNA, one strand shown. A digest of the protocol: as §1
Experiment [3] has as its target HSF1 (Homo sapiens, UniProt Q00613 1-529). The following applies: protein: recombinant; tags: N-terminal GST; chain copies: 3; dsDNA, one strand shown. A digest of the protocol: as §1
Experiment [4] deals with T2, SPIC (Homo sapiens, UniProt Q8N5J4 1-248).
T2 sequence: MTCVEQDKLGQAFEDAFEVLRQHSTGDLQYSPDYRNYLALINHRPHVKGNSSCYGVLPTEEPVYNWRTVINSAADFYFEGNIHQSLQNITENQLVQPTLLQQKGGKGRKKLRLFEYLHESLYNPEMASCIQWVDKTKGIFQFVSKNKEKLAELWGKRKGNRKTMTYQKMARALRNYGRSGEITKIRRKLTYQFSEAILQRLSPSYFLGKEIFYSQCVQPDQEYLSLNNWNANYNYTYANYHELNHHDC
The following applies: protein: recombinant; tags: N-terminal GST; dsDNA, one strand shown. A digest of the protocol:
as §1

Experiment [5] concerns the target ELF4 (Homo sapiens, UniProt Q99607 1-663). The conditions noted are these: protein: recombinant; tags: N-terminal GST; dsDNA, one strand shown. A digest of the protocol: as §1
In experiment [6] the target is T3, ELK4 (Homo sapiens, UniProt P28324-2 1-405).
T3 sequence: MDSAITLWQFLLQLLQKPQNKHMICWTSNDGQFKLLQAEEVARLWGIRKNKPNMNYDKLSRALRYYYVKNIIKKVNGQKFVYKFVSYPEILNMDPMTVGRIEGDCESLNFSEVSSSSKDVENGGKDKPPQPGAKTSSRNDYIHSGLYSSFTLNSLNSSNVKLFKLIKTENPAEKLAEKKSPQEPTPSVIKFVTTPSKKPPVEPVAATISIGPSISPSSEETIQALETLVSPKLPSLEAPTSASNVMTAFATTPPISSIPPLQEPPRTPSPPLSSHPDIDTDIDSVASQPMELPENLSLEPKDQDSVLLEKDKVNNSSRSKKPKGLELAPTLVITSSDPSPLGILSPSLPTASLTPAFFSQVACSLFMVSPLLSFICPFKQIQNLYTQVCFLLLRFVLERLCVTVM
The following applies: protein: recombinant; tags: N-terminal GST; dsDNA, one strand shown. A digest of the protocol: as §1

Experiment [7] has as its target T4, ETV2 (Homo sapiens, UniProt O00321 1-342).
T4 sequence: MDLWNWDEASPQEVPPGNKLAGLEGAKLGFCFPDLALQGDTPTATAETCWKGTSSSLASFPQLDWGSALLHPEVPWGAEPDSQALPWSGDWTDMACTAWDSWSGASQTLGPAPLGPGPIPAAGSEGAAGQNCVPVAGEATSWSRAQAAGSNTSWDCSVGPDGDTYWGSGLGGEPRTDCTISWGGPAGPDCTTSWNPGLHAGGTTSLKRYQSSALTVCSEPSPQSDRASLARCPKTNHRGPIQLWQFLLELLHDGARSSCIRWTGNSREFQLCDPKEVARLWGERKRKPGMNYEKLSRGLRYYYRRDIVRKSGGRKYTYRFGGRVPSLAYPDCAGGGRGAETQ
The following applies: protein: recombinant; tags: N-terminal GST; dsDNA, one strand shown. The essentials:
as §1

Experiment [8] deals with T5, ELF3 (Homo sapiens, UniProt P78545 1-371).
T5 sequence: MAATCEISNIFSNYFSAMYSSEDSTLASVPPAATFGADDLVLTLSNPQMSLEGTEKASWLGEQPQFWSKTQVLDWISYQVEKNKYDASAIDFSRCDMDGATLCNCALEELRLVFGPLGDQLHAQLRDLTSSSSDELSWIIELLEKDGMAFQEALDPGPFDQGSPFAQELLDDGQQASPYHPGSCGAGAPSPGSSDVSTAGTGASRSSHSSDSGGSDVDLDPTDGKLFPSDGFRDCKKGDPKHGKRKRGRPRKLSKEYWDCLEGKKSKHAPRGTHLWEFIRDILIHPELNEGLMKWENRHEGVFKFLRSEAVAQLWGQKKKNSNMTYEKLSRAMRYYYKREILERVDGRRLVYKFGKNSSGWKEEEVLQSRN
The following applies: protein: recombinant; tags: N-terminal GST; dsDNA, one strand shown. A digest of the protocol: as §1

In experiment [9] the target is CRX (Homo sapiens, UniProt O43186 1-299). The following applies: protein: recombinant; tags: N-terminal GST; dsDNA, one strand shown. A digest of the protocol:
as §1

Experiment [10] concerns the target ETV1 (Homo sapiens, UniProt P50549 1-477). The conditions noted are these: protein: recombinant; tags: N-terminal GST; dsDNA, one strand shown. The essentials:
as §1

Experiment [11] addresses T6, ERF (Homo sapiens, UniProt P50548 1-548).
T6 sequence: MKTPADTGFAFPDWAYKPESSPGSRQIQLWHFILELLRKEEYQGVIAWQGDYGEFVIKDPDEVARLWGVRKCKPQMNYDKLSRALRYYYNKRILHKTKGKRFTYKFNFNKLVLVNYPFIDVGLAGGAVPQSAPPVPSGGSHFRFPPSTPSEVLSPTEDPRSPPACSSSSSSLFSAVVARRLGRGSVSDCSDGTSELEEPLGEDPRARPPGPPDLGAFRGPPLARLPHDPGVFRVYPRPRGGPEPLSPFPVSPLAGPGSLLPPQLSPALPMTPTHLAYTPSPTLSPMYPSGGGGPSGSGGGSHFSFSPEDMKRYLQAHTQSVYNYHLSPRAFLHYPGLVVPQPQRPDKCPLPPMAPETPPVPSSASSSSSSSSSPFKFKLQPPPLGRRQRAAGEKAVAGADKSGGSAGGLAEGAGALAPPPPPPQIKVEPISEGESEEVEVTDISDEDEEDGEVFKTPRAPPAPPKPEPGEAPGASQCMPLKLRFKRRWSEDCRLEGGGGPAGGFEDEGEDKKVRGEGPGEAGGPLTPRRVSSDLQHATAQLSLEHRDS
The following applies: protein: recombinant; tags: N-terminal GST; dsDNA, one strand shown. A digest of the protocol:
as §1

For experiment [12], the target named is T7, ETV3L (Homo sapiens, UniProt Q6ZN32 1-361).
T7 sequence: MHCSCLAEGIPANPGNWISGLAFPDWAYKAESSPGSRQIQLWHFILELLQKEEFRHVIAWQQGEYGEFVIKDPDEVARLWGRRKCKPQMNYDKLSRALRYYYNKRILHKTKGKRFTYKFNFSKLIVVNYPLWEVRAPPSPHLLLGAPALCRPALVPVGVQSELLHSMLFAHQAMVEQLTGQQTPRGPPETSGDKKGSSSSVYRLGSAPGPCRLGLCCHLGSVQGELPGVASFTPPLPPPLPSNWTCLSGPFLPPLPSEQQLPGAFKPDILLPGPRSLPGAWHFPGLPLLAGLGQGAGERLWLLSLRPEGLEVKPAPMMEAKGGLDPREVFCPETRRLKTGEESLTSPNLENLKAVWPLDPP
The conditions noted are these: protein: recombinant; tags: N-terminal GST; dsDNA, one strand shown. The essentials: as §1

For experiment [13], the target named is T8, ETS2 (Homo sapiens, UniProt P15036 1-469).
T8 sequence: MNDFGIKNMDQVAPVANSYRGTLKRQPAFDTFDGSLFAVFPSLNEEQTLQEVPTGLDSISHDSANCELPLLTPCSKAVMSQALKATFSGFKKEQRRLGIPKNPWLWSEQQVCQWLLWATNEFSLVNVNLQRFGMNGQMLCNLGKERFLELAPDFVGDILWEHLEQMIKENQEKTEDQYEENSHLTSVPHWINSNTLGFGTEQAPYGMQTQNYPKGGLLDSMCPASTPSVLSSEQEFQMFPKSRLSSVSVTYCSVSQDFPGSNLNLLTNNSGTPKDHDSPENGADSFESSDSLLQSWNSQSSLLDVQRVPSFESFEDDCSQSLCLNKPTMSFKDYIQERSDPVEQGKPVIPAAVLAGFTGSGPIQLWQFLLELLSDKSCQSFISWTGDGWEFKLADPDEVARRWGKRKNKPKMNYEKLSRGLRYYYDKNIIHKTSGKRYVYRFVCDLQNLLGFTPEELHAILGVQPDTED
The conditions noted are these: protein: recombinant; tags: N-terminal GST; dsDNA, one strand shown. A digest of the protocol:
as §1

Experiment [14] has as its target T9, SPDEF (Homo sapiens, UniProt O95238 1-335).
T9 sequence: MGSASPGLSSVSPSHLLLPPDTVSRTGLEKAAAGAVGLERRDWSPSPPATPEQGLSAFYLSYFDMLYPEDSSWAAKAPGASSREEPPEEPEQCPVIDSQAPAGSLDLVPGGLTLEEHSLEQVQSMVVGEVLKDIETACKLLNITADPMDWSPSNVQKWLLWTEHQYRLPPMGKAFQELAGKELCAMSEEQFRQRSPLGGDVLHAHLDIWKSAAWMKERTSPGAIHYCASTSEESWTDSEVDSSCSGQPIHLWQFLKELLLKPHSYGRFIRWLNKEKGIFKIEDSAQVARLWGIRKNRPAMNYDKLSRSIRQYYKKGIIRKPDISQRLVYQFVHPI
The following applies: protein: recombinant; tags: N-terminal GST; dsDNA, one strand shown. The essentials:
as §1

Experiment [15] addresses T10, ETV7 (Homo sapiens, UniProt Q9Y603 1-341).
T10 sequence: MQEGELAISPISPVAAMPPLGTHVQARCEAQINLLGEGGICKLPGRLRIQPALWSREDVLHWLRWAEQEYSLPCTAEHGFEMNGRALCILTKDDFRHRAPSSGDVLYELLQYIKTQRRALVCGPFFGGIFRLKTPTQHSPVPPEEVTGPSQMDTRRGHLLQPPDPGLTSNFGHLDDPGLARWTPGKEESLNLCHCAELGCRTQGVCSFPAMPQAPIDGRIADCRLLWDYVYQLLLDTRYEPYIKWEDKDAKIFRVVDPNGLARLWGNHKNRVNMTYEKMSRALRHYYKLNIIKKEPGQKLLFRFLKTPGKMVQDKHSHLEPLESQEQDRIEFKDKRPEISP
The conditions noted are these: protein: recombinant; tags: N-terminal GST; dsDNA, one strand shown. A digest of the protocol:
as §1

The target in experiment [16] is T11, ELF5 (Homo sapiens, UniProt Q9UKW6-2 1-255).
T11 sequence: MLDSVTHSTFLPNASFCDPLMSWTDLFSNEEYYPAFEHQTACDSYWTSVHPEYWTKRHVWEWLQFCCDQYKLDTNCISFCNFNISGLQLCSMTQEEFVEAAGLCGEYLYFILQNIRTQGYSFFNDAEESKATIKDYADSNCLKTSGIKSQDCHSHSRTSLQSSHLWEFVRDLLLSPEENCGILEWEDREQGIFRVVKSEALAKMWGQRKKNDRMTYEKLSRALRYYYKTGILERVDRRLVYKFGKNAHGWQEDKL
The following applies: protein: recombinant; tags: N-terminal GST; dsDNA, one strand shown. The essentials:
as §1

The target in experiment [17] is T12, ETV3 (Homo sapiens, UniProt P41162-2 1-143).
T12 sequence: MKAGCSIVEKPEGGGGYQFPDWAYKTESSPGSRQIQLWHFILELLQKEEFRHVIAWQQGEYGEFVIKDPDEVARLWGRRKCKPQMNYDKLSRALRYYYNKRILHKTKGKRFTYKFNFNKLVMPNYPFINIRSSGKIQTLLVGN
The conditions noted are these: protein: recombinant; tags: N-terminal GST; dsDNA, one strand shown. The essentials: as §1

For experiment [18], the target named is ETV6 (Homo sapiens, UniProt P41212 1-452). The following applies: protein: recombinant; tags: N-terminal GST; dsDNA, one strand shown. The essentials:
as §1

Chain of CRX (O43186 whole entry): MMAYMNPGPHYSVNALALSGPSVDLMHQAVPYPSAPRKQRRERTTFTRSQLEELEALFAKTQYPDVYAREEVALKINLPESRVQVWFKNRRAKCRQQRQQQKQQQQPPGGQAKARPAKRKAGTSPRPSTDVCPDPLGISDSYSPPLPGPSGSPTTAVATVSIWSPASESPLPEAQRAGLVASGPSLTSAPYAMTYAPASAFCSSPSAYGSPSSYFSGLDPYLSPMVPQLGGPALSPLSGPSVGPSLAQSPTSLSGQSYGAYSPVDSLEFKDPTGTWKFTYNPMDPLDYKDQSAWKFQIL
Chain of ETV5 (P41161 whole entry): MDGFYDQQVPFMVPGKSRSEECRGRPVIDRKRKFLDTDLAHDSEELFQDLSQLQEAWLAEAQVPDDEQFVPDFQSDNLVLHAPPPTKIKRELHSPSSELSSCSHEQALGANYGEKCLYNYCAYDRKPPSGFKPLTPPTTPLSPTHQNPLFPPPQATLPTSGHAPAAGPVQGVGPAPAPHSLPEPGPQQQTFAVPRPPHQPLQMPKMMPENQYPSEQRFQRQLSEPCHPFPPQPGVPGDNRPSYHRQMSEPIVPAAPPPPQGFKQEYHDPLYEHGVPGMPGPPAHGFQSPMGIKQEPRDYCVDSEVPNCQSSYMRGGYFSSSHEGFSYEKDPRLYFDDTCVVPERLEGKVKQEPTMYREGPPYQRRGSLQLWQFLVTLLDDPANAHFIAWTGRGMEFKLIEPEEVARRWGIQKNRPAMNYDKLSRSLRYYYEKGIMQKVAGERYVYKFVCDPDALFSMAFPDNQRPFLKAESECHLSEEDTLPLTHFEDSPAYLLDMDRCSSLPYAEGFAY
Chain of ETV1 (P50549 whole entry): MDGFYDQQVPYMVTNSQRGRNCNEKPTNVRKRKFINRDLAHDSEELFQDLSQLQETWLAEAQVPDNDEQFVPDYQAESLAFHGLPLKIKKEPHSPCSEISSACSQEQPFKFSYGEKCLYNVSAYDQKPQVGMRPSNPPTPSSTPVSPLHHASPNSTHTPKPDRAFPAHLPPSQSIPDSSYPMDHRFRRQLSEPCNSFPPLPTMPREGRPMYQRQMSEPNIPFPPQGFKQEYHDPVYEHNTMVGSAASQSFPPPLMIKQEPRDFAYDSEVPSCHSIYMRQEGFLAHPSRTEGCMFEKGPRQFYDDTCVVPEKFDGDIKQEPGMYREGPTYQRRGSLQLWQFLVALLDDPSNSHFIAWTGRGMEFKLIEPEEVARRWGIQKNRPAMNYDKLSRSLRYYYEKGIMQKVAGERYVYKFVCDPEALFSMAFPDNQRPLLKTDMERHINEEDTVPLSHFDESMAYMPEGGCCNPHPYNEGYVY
Chain of ELF4 (Q99607 whole entry): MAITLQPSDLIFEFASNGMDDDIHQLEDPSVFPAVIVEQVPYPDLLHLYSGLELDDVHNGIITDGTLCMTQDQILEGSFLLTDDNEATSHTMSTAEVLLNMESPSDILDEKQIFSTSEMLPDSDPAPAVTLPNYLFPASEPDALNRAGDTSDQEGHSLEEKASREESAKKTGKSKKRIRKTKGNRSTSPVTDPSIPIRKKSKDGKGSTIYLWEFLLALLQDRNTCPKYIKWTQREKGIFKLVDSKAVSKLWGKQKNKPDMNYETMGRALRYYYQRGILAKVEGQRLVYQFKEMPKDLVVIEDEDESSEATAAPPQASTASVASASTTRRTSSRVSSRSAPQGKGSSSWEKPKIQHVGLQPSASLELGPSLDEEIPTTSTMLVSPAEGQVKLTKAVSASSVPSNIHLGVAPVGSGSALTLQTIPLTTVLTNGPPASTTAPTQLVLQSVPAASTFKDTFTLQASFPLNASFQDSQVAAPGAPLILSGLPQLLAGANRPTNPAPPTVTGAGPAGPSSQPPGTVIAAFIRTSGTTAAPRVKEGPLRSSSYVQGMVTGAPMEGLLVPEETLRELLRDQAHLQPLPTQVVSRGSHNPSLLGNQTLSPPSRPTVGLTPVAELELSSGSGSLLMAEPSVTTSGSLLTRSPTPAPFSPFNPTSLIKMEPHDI
Chain of ETV6 (P41212 whole entry): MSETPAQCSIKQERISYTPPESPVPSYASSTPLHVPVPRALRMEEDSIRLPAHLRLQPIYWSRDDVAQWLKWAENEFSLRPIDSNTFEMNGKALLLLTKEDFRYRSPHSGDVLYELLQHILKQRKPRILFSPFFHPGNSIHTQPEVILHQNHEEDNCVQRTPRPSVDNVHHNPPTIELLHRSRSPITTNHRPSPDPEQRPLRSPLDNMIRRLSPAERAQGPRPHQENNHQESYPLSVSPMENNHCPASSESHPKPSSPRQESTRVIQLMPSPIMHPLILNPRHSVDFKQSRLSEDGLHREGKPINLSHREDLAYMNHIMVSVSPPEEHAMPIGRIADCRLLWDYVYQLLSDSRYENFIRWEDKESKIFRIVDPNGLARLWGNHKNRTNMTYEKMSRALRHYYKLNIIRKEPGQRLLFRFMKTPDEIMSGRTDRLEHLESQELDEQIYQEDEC
Chain of HSF1 (Q00613 whole entry): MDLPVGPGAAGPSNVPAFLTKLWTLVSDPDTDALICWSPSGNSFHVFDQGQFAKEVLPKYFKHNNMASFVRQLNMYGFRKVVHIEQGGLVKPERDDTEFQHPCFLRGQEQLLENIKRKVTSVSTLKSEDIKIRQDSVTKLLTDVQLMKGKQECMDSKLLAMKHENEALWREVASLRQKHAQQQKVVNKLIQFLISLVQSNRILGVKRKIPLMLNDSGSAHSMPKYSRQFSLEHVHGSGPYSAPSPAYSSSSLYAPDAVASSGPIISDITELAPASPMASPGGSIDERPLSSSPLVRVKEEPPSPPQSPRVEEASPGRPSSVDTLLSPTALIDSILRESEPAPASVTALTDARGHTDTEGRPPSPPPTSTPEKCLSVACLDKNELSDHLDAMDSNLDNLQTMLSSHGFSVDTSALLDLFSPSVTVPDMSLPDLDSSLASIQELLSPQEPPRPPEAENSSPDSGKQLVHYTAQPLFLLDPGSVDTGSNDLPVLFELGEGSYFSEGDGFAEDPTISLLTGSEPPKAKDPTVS

Consider ATTCTA, for which the binding signal was 1.14 fold enrichment (6-mer frequency, TF over GST control) in [1]; 1.16 fold enrichment (6-mer frequency, TF over GST control) in experiment [2]; 3.09 fold enrichment (6-mer frequency, TF over GST control) in experiment [3]; 1.26 fold enrichment (6-mer frequency, TF over GST control) in experiment [4]; 1.2 fold enrichment (6-mer frequency, TF over GST control) in experiment [5]; 1.32 fold enrichment (6-mer frequency, TF over GST control) in experiment [6]. For the same sequence, the binding signal in experiment [7] is 1.26 fold enrichment (6-mer frequency, TF over GST control); in experiment [8], 1.24 fold enrichment (6-mer frequency, TF over GST control); in experiment [9], 1.84 fold enrichment (6-mer frequency, TF over GST control); in experiment [10], 1.2 fold enrichment (6-mer frequency, TF over GST control); in experiment [11], 1.32 fold enrichment (6-mer frequency, TF over GST control); in experiment [12], 1.22 fold enrichment (6-mer frequency, TF over GST control). Besides, the binding signal in experiment [13] was 1.3 fold enrichment (6-mer frequency, TF over GST control); in experiment [14], 1.23 fold enrichment (6-mer frequency, TF over GST control); in [15], 1.28 fold enrichment (6-mer frequency, TF over GST control); in experiment [16], 1.15 fold enrichment (6-mer frequency, TF over GST control); in experiment [17] it was 1.2 fold enrichment (6-mer frequency, TF over GST control); in [18] it was 1.15 fold enrichment (6-mer frequency, TF over GST control).
